From PubChem BioAssay (EPA / NIEHS) come the findings set out here.

Results filed as inconclusive are left out. Activity calls are given as the source filed them. The calls were made as follows: active = hit-call score of the fitted dose curve at least 0.9, where 1 is the maximum; inconclusive = response in the unintended direction; inactive = score below 0.9.

Chain of human Opioid Receptor Mu (Opiate Mu), OPRM1 (gene 4988) (P35372 whole entry, looked up): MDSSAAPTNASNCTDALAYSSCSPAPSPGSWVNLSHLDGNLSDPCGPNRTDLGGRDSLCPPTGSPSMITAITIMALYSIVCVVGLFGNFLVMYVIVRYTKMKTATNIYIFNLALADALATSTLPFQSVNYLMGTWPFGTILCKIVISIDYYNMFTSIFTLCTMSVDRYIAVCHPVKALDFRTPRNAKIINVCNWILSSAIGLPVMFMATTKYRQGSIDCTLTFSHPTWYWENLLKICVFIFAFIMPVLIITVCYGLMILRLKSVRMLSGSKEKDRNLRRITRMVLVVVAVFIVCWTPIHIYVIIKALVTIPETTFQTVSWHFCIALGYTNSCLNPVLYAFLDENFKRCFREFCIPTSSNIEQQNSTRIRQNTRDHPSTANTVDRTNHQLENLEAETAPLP

The target in the first assay is human Thromboxane A2 Receptor (TXA2), TBXA2R (gene 6915) (UniProt P21731). Description: NVS_GPCR_hTXA2: NovaScreen (NVS) G Protein-Coupled Receptor Assay for human Thromboxane A2 Receptor (TXA2) (AID 2283282).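 Also: actives reduce bound radioligand signal relative to DMSO baseline.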 A digest of the protocol: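 Cell-free radioligand binding with human platelet-derived receptor; 1 h after dosing, filter-based scintillation counting, loss of signal vs DMSO. Primary screen in duplicate at 25 uM.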
Chain of human Thromboxane A2 Receptor (TXA2), TBXA2R (gene 6915) (P21731 whole entry, looked up): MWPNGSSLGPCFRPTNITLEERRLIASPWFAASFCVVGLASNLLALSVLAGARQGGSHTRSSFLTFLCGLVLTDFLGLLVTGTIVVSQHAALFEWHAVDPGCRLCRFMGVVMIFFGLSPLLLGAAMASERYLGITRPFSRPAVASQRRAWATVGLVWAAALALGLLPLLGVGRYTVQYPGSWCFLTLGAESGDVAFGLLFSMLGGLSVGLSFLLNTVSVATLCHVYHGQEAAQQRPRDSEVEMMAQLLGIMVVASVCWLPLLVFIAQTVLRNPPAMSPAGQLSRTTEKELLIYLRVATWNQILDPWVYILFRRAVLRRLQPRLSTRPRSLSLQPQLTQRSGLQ
Consider `C/C(=N\NC(=O)Nc1cc(F)cc(F)c1)c1ncccc1C(=O)O`, for which the call was inactive.
For the compound `Cc1ccc2c(c1N)C(=O)c1ccccc1C2=O`, the compound was classed as inactive.
Still for that read-out and setting: in the case of `CC(=O)c1ccc(-c2ccccc2)cc1` it was “inactive”.
For `N#Cc1ccc(O)cc1`, the call was inactive.
As for `CSC(C)(C)C=NO`, the result was inactive.
The AC50 is the concentration at which the activity in the assay is half-maximal. With `N#Cc1c(-c2ccc(Cl)cc2)[nH]c(C(F)(F)F)c1Br`, the half-maximal activity concentration (AC50) was 4.66 µM (active).

Another assay addresses human Opioid Receptor Mu (Opiate Mu), OPRM1 (gene 4988) (UniProt P35372). As to the kind of experiment: NVS_GPCR_hOpiate_mu: NovaScreen (NVS) G Protein-Coupled Receptor Assay for human Opioid Receptor Mu (Opiate Mu) (AID 2283290).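 Also: hits lower bound tracer signal versus DMSO meaning displacement of the ligand.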 A digest of the protocol: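 Primary screen in duplicate at 25 uM, with actives followed in concentration series. CHO-derived receptor membranes, cell-free; bound radioligand read by scintillation counting after filtration at 2.5 h, decrease scored against DMSO.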
As to `CCOP(=S)(OCC)SCS(=O)(=O)CC`, the outcome was inactive.
As for `Nc1ccc2ccccc2c1`, the result was inactive.
On to `Cc1ccc(O)cc1C`, for which the compound was classed as inactive.
For the compound `CCCN(CCC)c1c([N+](=O)[O-])cc(C(C)C)cc1[N+](=O)[O-]`, the call was inactive.
For `OCC1CO1` (stereo not drawn), the call was inactive.
For `CCC(C)(C)c1ccc(O)cc1`, the AC50 was 6.43 µM (active).
Regarding `CC1(C)CN=C(NN=C(/C=C/c2ccc(C(F)(F)F)cc2)/C=C/c2ccc(C(F)(F)F)cc2)NC1`, the half-maximal activity concentration (AC50) was 6.5 µM (active).
In the case of `c1cc2c3c(cccc3c1)CC2`, the outcome was inactive.
Take `O=c1ssc(Cl)c1Cl`: the AC50 was 0.885 µM (active).
Regarding `CSC(C)(C)C=NO`, the compound was called inactive.
As for `N#Cc1c(-c2ccc(Cl)cc2)[nH]c(C(F)(F)F)c1Br`, the call was inactive.
`CCCCN(CCCC)SN(C)C(=O)Oc1cccc2c1OC(C)(C)C2`: the compound was called inactive.
